RTF Ca sens act – cardiac RTF calcium sensitization | activation, % at 7.2 µM | AID 493008 | hit rate 0.24% among 340,000 | P19429+P45379 | IANBD-labeled TnC RTF fluorescence at EC20 calcium; 0% EC20 calcium, 100% full calcium;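 active = activation above the mean over all tested compounds plus 3 SD, cut at about 30% in these data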;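 also: rise in fluorescence read as greater calcium sensitivity of cardiac thin filaments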
CRFBP-R2 agonist – agonists of human CRF-binding protein/CRF-R2 receptor complex; hit rate 0.46% among 350,000; activation, % at 13.2 µM; AID 588473; HEK293 CRF-R2/CRF-BP, calcium dye fluorescence (FLIPR); percent of saturating CRF peptide response;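 active = activation of at least 50%, plus an integration ratio under a set limit after plate pattern correction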
IDE cell activ – boosts human insulin-degrading enzyme activity in HEK cells. P14735. FAbeta-B cleavage, fluorescence polarization; 0% vehicle, 100% cell-free pure enzyme wells. activation, % at 5.96 µM. hit rate 0.073% among 340,000;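 active = activation above the mean of all tested compounds plus 3 SD, set per screening campaign, cut at about 17% in these data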
RTF Ca sens inh – cardiac RTF calcium desensitization; IANBD-labeled cardiac RTF, Ca2+ fluorescence; P19429+P45379; hit rate 0.12% among 340,000; inhibition, % at 7.15 µM;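 active = inhibition above the mean inhibition of all tested compounds plus 3 SD, cut at about 17% in these data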;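 also: assay run at fixed EC70 calcium of 1.6 mM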
IDE inh – cellular human IDE inhibition; inhibition, % at 5.59 µM; hit rate 0.41% among 320,000; AID 434962; HEK cells, FAbetaB cleavage, fluorescence polarization;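 active = percent inhibition above the average of all tested compounds plus 3 SD, set per screening campaign, cut at about 16% in these data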;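 also: IDE supplied by intact live HEK cells; FP after avidin binding of uncleaved biotin substrate so inhibition keeps polarization high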
CRFR2-BP antag – CRF-BP/CRF-R2 complex antagonism; HEK293 CRF-R2/CRF-BP, CRF-induced calcium fluorescence; inhibition, % at 11.8 µM; hit rate 0.59% among 350,000; AID 588475;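 active = inhibition of the ligand-induced calcium signal above about 50% at the single tested concentration, limit read from the data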
Numbers stand for hits; . = inactive; / = no result shown. A selection: hits, their analogues and other compounds. The true share with any hit is near 1.5%.

SMILES	RTF Ca sens act	CRFBP-R2 agonist	IDE cell activ	RTF Ca sens inh	IDE inh	CRFR2-BP antag
CCn1cnc2cc(NCc3ccc(Br)cc3)ccc21	/	52	/	/	.	.
CCOC(=O)c1c(N2C(=O)Nc3ccccc3N2O)n[nH]c1-c1cccc(Cl)c1	.	.	.	.	.	68
Cc1cc(C)nc(/N=C(\N)Nc2ccc(OCCC(C)C)cc2)n1	.	74.5	.	.	.	.
COc1ccc(NC(=O)c2cc(-c3ccccc3Cl)on2)cc1	.	.	.	.	.	.
CCOC(=O)C1=C(O)c2ccccc2C(=O)/C1=C\c1ccc(C)cc1	.	111.0	.	.	.	.
OCCOCCN1CCN(C(=S)Nc2ccccc2)CC1	.	.	.	.	.	70
Cc1cc(C)c2[nH]c(C(=O)Nc3ccc4c(c3)OCO4)cc2c1	.	.	.	.	.	.
COC(=O)c1cc2c(=O)c3ccccc3oc2nc1/C=C/N(C)C	47.9	198.2	.	.	/	.
COCCn1c(C)cc(C(=O)CSc2ccc(NC(C)=O)cc2)c1C	.	62.4	.	.	.	.
C=CCSc1nnc(C)c(/C=C/Nc2ccc(Cl)cc2)n1	/	114	/	/	.	.
CN1CCCc2cc3c(C(F)(F)F)cc(=O)oc3nc21	38	212	.	.	.	.
Cc1nn(C)cc1C(C(=O)NC1CCCCC1)N(C(=O)Cc1cccs1)c1ccc(Cl)cc1 (stereo unspecified)	.	58	.	.	.	.
CC12CCC(=O)N1C(C(=O)NNC(=O)c1ccc(F)cc1)CS2 (stereo unspecified)	.	.	.	.	.	.
CC(C)CCN1C(=O)c2ccc(C(=O)Nc3ccc(O)cc3C(=O)O)cc2C1=O	.	.	.	.	.	.
Cc1ccc(S(=O)(=O)Nc2cc(C(=O)Nc3cc(C)cc(C)c3)ccc2Cl)cc1	.	.	.	.	.	55.2
CCOc1ccc(NS(=O)(=O)c2ccc(NC(=S)NC(=O)CC(C)C)cc2)cc1	.	.	.	.	.	.
CC(C)Oc1cccc(C(=O)NC(=S)Nc2ccccc2)c1	.	.	.	.	.	.
CCOc1ccc(S(=O)(=O)Nc2cccnc2)cc1	.	.	.	.	.	53
COc1ccc(Oc2ccc(C(F)(F)F)cc2NC(=O)c2ccc(OC)cc2)cc1	.	.	.	.	.	52.1
CC1COc2ccccc2N1S(=O)(=O)c1ccc(Cl)cc1 (stereo unspecified)	.	.	.	.	.	.
COc1cc(/C=C2\C(=N)N3N=C(S(C)(=O)=O)SC3=NC2=O)ccc1OCCOc1ccc(C)cc1	.	.	.	.	.	72
COc1c(F)c(F)c(C(=O)O)c(Nc2cccc(C)c2)c1F	/	.	/	/	.	.
O=C(NCN1CCOCC1)c1cnccn1	.	.	.	.	.	.
COc1cc(OC)cc(N(C(=O)CNC(=O)c2cccs2)C(C(=O)NCC2CCCO2)c2ccc(OC)c(OC)c2)c1 (stereo unspecified)	.	53.4	.	.	.	.
Cc1cccc(Cl)c1NC(=O)N1CCCN(c2nc3ccc(Cl)cc3s2)CC1	.	.	.	.	.	.
SMILES	RTF Ca sens act	CRFBP-R2 agonist	IDE cell activ	RTF Ca sens inh	IDE inh	CRFR2-BP antag
O=C(/C=C/c1ccccc1[N+](=O)[O-])N1CCOCC1	.	.	.	.	.	63
O=C(Oc1ccccc1Cl)c1ccc2c(=O)n3c(nc2c1)CCC3	.	.	.	.	.	.
Cc1nn(C)c(C)c1NC(=O)c1cc2nc(-c3ccco3)cc(C(F)(F)F)n2n1	.	.	.	.	.	134
CCn1ncc(C(=O)Nc2ccc([N+](=O)[O-])cc2OC)c1C	.	.	.	.	.	51
CC(NC(=O)COC(=O)C1(C)CC1(Cl)Cl)c1ccccc1 (stereo unspecified)	.	.	.	.	.	54
O=C(N[C@H]1C/C=C\C[C@@H](CC(=O)N(CCO)Cc2ccccc2)C(=O)NC[C@H](c2ccccc2)OC1=O)OCC1c2ccccc2-c2ccccc21	.	.	.	.	.	.
COC(=O)C1C2CC3c4[nH]c5cc(OC)ccc5c4CCN3CC2CC(OC(=O)CC(C)=O)C1OC (stereo unspecified)	46	.	.	.	/	.
Cc1nn(C)c(C)c1S(=O)(=O)N(CC(=O)NCCCN1CC(C)CC(C)C1)c1ccc(C(C)C)cc1 (stereo unspecified)	.	.	.	.	.	.
Cc1ccc(NC(=O)O/N=C/c2ccc(Br)cc2)cc1	.	.	.	.	.	.
C[C@H](NC(=O)[C@H]1N2C(=O)c3ccccc3C2SC1(C)C)C(=O)NCC1CCCO1 (stereo partly specified)	.	.	.	.	.	.
Cc1nc2ccc(C(=O)N3c4ccccc4CC3C)cc2s1 (stereo unspecified)	.	.	.	.	.	.
Cc1nn(Cc2ccccc2Cl)c(C)c1NC(=O)CCCn1nc([N+](=O)[O-])c(Cl)c1C	.	.	.	.	.	.
CN(C)c1ccc(NC2=C(Cl)C(=O)c3ccccc3C2=O)cc1	.	.	.	.	.	75
Cc1ccc(-n2nc(C)c(Sc3ccccc3[N+](=O)[O-])c2N)cc1	.	.	.	.	.	52
COc1ccc2nc(N=NC3=C(O)CC(C)(C)CC3=O)sc2c1	.	.	.	.	.	50
CC1CCC(N(CCCN)Cc2ccco2)CC1C (stereo unspecified)	.	.	.	.	.	.
Cc1ccc(NC(=O)c2cc(NC(=O)c3ccccc3C(=O)O)ccc2N2CCCCC2)cc1	.	.	.	.	.	.
CCn1nc(C)c(NC(=O)Nc2cccc(Cl)c2Cl)c1C	.	.	.	.	.	53
Cc1ccc(SCc2ccc(C(=O)Nc3ccccc3C(=O)NC(C)C)cc2)cc1	.	.	.	.	.	.
C[C@@H]1CC=C[C@@H]2[C@H]1C(=O)N(Cc1ccccc1)[C@H]2c1cccc(Br)c1	.	.	.	.	/	71.5
COCC(C)NS(=O)(=O)c1ccc(NC(=O)c2ccccn2)cc1 (stereo unspecified)	.	.	.	.	.	.
O=C(Nc1cccc2ccccc12)N1CC=CCC1	.	.	.	.	.	88
CC(C)c1cc(=O)oc2c3c4c(cc12)CCCN4CCC3	.	.	.	.	.	.
CC(C)(C)c1ccc(OCC(=O)NCCN2CCOCC2)cc1	.	.	.	.	.	.
CC(C)N(CCc1ccncc1)C(=S)Nc1cccc(Cl)c1	.	.	.	.	.	.
SMILES	RTF Ca sens act	CRFBP-R2 agonist	IDE cell activ	RTF Ca sens inh	IDE inh	CRFR2-BP antag
Cc1ccc(S(=O)(=O)N[C@H](C(=O)OCC(=O)N2N=C(c3ccc(Cl)cc3)CC2c2ccco2)C(C)C)cc1 (stereo partly specified)	.	58	.	.	.	.
O=C(NCCSc1ccc(Br)cc1)c1ccc2nc[nH]c2c1	.	.	20.0	.	.	.
O=C(N/N=C/c1ccccn1)c1cccs1	.	.	.	.	.	62.0
CCCCNC(=O)N1CCN(c2ccccc2OCC)CC1	.	.	.	.	.	.
O=C(c1nc2ccccn2c1CNCCOc1cccnc1)N1CCOCC1	.	.	.	.	.	.
COc1cc(-c2nnc(SCC3(c4ccccc4)OCCO3)o2)cc(OC)c1OC	.	.	.	.	.	.
COC(=O)c1sc2cc([N+](=O)[O-])cc(SCC(C)C)c2c1N	.	55	.	.	.	.
